Experimental data published in PubChem BioAssay.
Results with a measured potency or affinity are listed apart. Inconclusive results are not listed. Calls of active or inactive are those of the source. Unless noted, no rule for the calls is given here.

Key:
[1] = cytotoxicity in PAX8-dependent RMG-1 cells, dose response, cell-based, cherry-pick (AID 687029;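 active = signal drop whose fitted half-maximal concentration is at most twice the top valid dose, in every test run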;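 also: cells exposed to compound for 96 hours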)
[2] = cytotoxicity in IOSE-T80 ovarian epithelial cells, dose response, selectivity assay for PAX8 inhibitor project, cell-based, cherry-pick (AID 687032;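 active = fitted half-maximal concentration for viability loss no higher than twice the top valid dose, in every repeat run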;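 also: cells exposed to compound for 96 h before reading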)
[3] = inhibitors of CMV-promoter luciferase reporter, dose response, counter-screen for Pax8 inhibitor project, cell-based, HEK293, luminescence, dry powder (AID 743020;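 active = signal-lowering compounds whose fitted half-maximal concentration is at or below twice the top tested dose in every run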;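 also: HEK293 cells stably expressing the CMV luciferase reporter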)
[4] = non-specific cell cytotoxicity, dose response, cytotoxicity control for PAX8 inhibitor project, plate reader, dry powder samples (AID 743021)
[5] = IGROV1 ovarian cancer cell cytotoxicity, dose response, PAX8 inhibitor project, plate reader, dry powder samples (AID 743043);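 also: more negative means fewer viable cells or more cytotoxicity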
[6] = IOSE-T80 ovarian epithelial cell cytotoxicity, dose response, cytotoxicity control for PAX8 inhibitor project, plate reader, dry powder samples (AID 743045);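 also: more negative values mean more cell killing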
[7] = A2780 ovarian cancer cell cytotoxicity, dose response, cytotoxicity control, plate reader, dry powder samples (AID 743046)
[8] = cytotoxicity in OVCAR8 ovarian cancer cells, dose response, PAX8 project, cell-based, plate reader, dry powder samples (AID 743197)

Measured: outcome

Cc1ccc(S(=O)(=O)Nc2ccc3c(c2)C(=O)N([C@H](C)CO)C[C@@H](C)[C@H](CN(C)Cc2ccc(Cl)c(Cl)c2)OCCCC[C@H](C)O3)cc1
not listed: [8]
inactive: all other assays above

C[C@@H]1CCCCO[C@H](CN(C)Cc2ccccc2)[C@@H](C)CN([C@@H](C)CO)C(=O)c2cc(NC(=O)Nc3ccc(C(F)(F)F)cc3)ccc2O1
not listed: [8]
inactive: all other assays above

C[C@@H]1CN([C@H](C)CO)C(=O)c2cc(NC(=O)Nc3cccc4ccccc34)ccc2O[C@@H]1CN(C)C(=O)Nc1cccc2ccccc12
not listed: [8]
inactive: all other assays above

COc1ccc(S(=O)(=O)Nc2ccc3c(c2)CC(=O)N([C@@H](C)CO)C[C@@H](C)[C@H](CN(C)Cc2ccc(C(F)(F)F)cc2)O3)cc1
not listed: [8]
inactive: all other assays above

C[C@@H]1CN([C@H](C)CO)C(=O)c2cc(NS(=O)(=O)c3cccs3)ccc2O[C@@H](C)CCCCO[C@@H]1CN(C)Cc1ccc(C(F)(F)F)cc1
inactive: all assays above

C[C@H]1CN([C@@H](C)CO)C(=O)Cc2cc(NC(=O)Nc3ccc(F)cc3)ccc2O[C@H]1CN(C)Cc1ccc(Cl)c(Cl)c1
inactive: all assays above

COc1cccc(-c2ccc3c(c2)[C@H]2[C@H](CCN2C(=O)NC2CCCCC2)[C@@H](CO)N3C)c1
not listed: [7]
inactive: all other assays above

COc1ccc2c3c(n(C)c2c1)[C@@H](CO)N(C(=O)Nc1ccc(F)cc1)CC31CCN(S(=O)(=O)c2cccc(C)c2)CC1
inactive: all assays above

O=C(Nc1ccc(F)cc1)N[C@H]1CC[C@H](CCNC(=O)c2cc(Cl)cc(Cl)c2)O[C@H]1CO
inactive: all assays above

CS(=O)(=O)N1CC(=O)N2[C@H](CO)[C@H](c3ccc(C#CCC4CCCC4)cc3)[C@H]2C1
not listed: [7]
inactive: all other assays above

O=C(C[C@@H]1C[C@H]2c3cc(NC(=O)Nc4ccc(C(F)(F)F)cc4)ccc3O[C@H]2[C@H](CO)O1)NCc1ccc(Cl)cc1
inactive: all assays above

O=C(C[C@@H]1C[C@@H]2c3cc(NC(=O)Cc4ccncc4)ccc3O[C@@H]2[C@H](CO)O1)NCc1ccc(-c2ccccc2)cc1
inactive: all assays above

COc1ccc(-c2ccc3c(c2)[C@H]2[C@H](CCN2S(=O)(=O)c2ccc(OC)cc2)[C@@H](CO)N3C)cc1
not listed: [6] | [8]
inactive: all other assays above

C[C@@H]1CN([C@H](C)CO)C(=O)c2cc(NS(=O)(=O)c3cccs3)ccc2O[C@@H](C)CCCCO[C@H]1CN(C)Cc1ccc(Cl)c(Cl)c1
inactive: all assays above

C[C@H]1CN([C@@H](C)CO)S(=O)(=O)c2ccc(C#Cc3ccc(F)cc3)cc2O[C@@H]1CN(C)C(=O)NC1CCCCC1
inactive: all assays above

C[C@@H]1CCCCO[C@H](CN(C)Cc2ccc(C(F)(F)F)cc2)[C@H](C)CN([C@@H](C)CO)C(=O)c2cc(NC(=O)c3ccccc3)ccc2O1
not listed: [6] | [8]
inactive: all other assays above
